Assays:
Details in all cases: Compound Concentration (nM):1000
AAK1 = tested on: AAK1
[1] = tested on: ABL1(E255K)-phosphorylated
[2] = tested on: ABL1(F317I)-nonphosphorylated
[3] = tested on: ABL1(F317I)-phosphorylated
[4] = tested on: ABL1(F317L)-nonphosphorylated
[5] = tested on: ABL1(F317L)-phosphorylated
[6] = tested on: ABL1(H396P)-nonphosphorylated
[7] = tested on: ABL1(H396P)-phosphorylated
[8] = tested on: ABL1(M351T)-phosphorylated
[9] = tested on: ABL1(Q252H)-nonphosphorylated
[10] = tested on: ABL1(Q252H)-phosphorylated
[11] = tested on: ABL1(T315I)-nonphosphorylated
[12] = tested on: ABL1(T315I)-phosphorylated
[13] = tested on: ABL1(Y253F)-phosphorylated
ABL1-nonphosphorylated = tested on: ABL1-nonphosphorylated
ABL1-phosphorylated = tested on: ABL1-phosphorylated
ABL2 = tested on: ABL2
ACVR1B = tested on: ACVR1B
ACVR1 = tested on: ACVR1
ACVR2A = tested on: ACVR2A
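Note: KINOMEscan scanMAX binding as percent activity remaining versus control; lower means stronger binding.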

Cl.O=C(O[C@H]1CN[C@H](C#Cc2cc3ncnc(Nc4ccc5c(cnn5Cc5ccccc5)c4)c3s2)C1)N1CCOCC1 [GSK200398A]
Percent Control (AAK1): 87%
Percent Control [1]: 88%
Percent Control [2]: 89%
Percent Control [3]: 85%
Percent Control [4]: 100%
Percent Control [5]: 52%
Percent Control [6]: 80%
Percent Control [7]: 90%
Percent Control [8]: 100%
Percent Control [9]: 84%
Percent Control [10]: 80%
Percent Control [11]: 100%
Percent Control [12]: 100%
Percent Control [13]: 78%
Percent Control (ABL1-nonphosphorylated): 84%
Percent Control (ABL1-phosphorylated): 76%
Percent Control (ABL2): 100%
Percent Control (ACVR1B): 100%
Percent Control (ACVR1): 100%
Percent Control (ACVR2A): 100%

Cl.O=C(Nc1ccc(Oc2ccc3[nH]c(NC(=O)c4ccccc4)nc3c2)cc1)Nc1cc(C(F)(F)F)ccc1F [GW709042A]
Percent Control (AAK1): 100%
Percent Control [1]: 83%
Percent Control [2]: 43%
Percent Control [3]: 76%
Percent Control [4]: 26%
Percent Control [5]: 80%
Percent Control [6]: 9.9%
Percent Control [7]: 67%
Percent Control [8]: 62%
Percent Control [9]: 8%
Percent Control [10]: 94%
Percent Control [11]: 12%
Percent Control [12]: 31%
Percent Control [13]: 69%
Percent Control (ABL1-nonphosphorylated): 9.8%
Percent Control (ABL1-phosphorylated): 60%
Percent Control (ABL2): 26%
Percent Control (ACVR1B): 100%
Percent Control (ACVR1): 100%
Percent Control (ACVR2A): 100%

Nc1ncnc2occ(-c3ccc(NC(=O)Nc4cc(C(F)(F)F)ccc4F)cc3)c12 [GW770249X]
Percent Control (AAK1): 96%
Percent Control [1]: 78%
Percent Control [2]: 67%
Percent Control [3]: 61%
Percent Control [4]: 7.8%
Percent Control [5]: 54%
Percent Control [6]: 2.9%
Percent Control [7]: 72%
Percent Control [8]: 45%
Percent Control [9]: 0%
Percent Control [10]: 92%
Percent Control [11]: 0%
Percent Control [12]: 9.1%
Percent Control [13]: 72%
Percent Control (ABL1-nonphosphorylated): 0.7%
Percent Control (ABL1-phosphorylated): 56%
Percent Control (ABL2): 41%
Percent Control (ACVR1B): 100%
Percent Control (ACVR1): 100%
Percent Control (ACVR2A): 100%

NS(=O)(=O)c1ccc(N/N=C2\C(=O)Nc3ccc(Cl)cc32)cc1 [GW280670X]
Percent Control (AAK1): 94%
Percent Control [1]: 100%
Percent Control [2]: 99%
Percent Control [3]: 96%
Percent Control [4]: 100%
Percent Control [5]: 100%
Percent Control [6]: 81%
Percent Control [7]: 100%
Percent Control [8]: 100%
Percent Control [9]: 81%
Percent Control [10]: 100%
Percent Control [11]: 100%
Percent Control [12]: 100%
Percent Control [13]: 100%
Percent Control (ABL1-nonphosphorylated): 93%
Percent Control (ABL1-phosphorylated): 100%
Percent Control (ABL2): 100%
Percent Control (ACVR1B): 100%
Percent Control (ACVR1): 100%
Percent Control (ACVR2A): 100%

Cc1cc(O)cc(C)c1/C=C/c1cncc(C(N)=O)c1 [GW435821X]
Percent Control (AAK1): 100%
Percent Control [1]: 6.8%
Percent Control [2]: 90%
Percent Control [3]: 32%
Percent Control [4]: 37%
Percent Control [5]: 9%
Percent Control [6]: 4.9%
Percent Control [7]: 14%
Percent Control [8]: 15%
Percent Control [9]: 7.9%
Percent Control [10]: 13%
Percent Control [11]: 100%
Percent Control [12]: 85%
Percent Control [13]: 8.8%
Percent Control (ABL1-nonphosphorylated): 25%
Percent Control (ABL1-phosphorylated): 14%
Percent Control (ABL2): 47%
Percent Control (ACVR1B): 89%
Percent Control (ACVR1): 7.3%
Percent Control (ACVR2A): 14%

COc1cc(C=NNc2ncnc3c2cnn3-c2ccccc2)ccc1O [GW513184X]
Percent Control (AAK1): 91%
Percent Control [1]: 15%
Percent Control [2]: 92%
Percent Control [3]: 92%
Percent Control [4]: 100%
Percent Control [5]: 91%
Percent Control [6]: 4.7%
Percent Control [7]: 26%
Percent Control [8]: 25%
Percent Control [9]: 8.4%
Percent Control [10]: 13%
Percent Control [11]: 37%
Percent Control [12]: 35%
Percent Control [13]: 26%
Percent Control (ABL1-nonphosphorylated): 31%
Percent Control (ABL1-phosphorylated): 23%
Percent Control (ABL2): 55%
Percent Control (ACVR1B): 53%
Percent Control (ACVR1): 22%
Percent Control (ACVR2A): 68%

COc1cccc(-n2ncc3c(N/N=C/c4ccncc4)ncnc32)c1 [GW784752X]
Percent Control (AAK1): 85%
Percent Control [1]: 1.5%
Percent Control [2]: 100%
Percent Control [3]: 78%
Percent Control [4]: 98%
Percent Control [5]: 24%
Percent Control [6]: 0%
Percent Control [7]: 1.5%
Percent Control [8]: 0%
Percent Control [9]: 0%
Percent Control [10]: 1.7%
Percent Control [11]: 59%
Percent Control [12]: 27%
Percent Control [13]: 1.6%
Percent Control (ABL1-nonphosphorylated): 7%
Percent Control (ABL1-phosphorylated): 1.8%
Percent Control (ABL2): 54%
Percent Control (ACVR1B): 54%
Percent Control (ACVR1): 5.4%
Percent Control (ACVR2A): 81%

O=C1Nc2ccc(C(=O)c3ccco3)cc2C1=Cc1cc(Cl)c(O)c(Cl)c1 [GW406108X]
Percent Control (AAK1): 30%
Percent Control [1]: 68%
Percent Control [2]: 89%
Percent Control [3]: 79%
Percent Control [4]: 100%
Percent Control [5]: 71%
Percent Control [6]: 60%
Percent Control [7]: 87%
Percent Control [8]: 70%
Percent Control [9]: 71%
Percent Control [10]: 88%
Percent Control [11]: 96%
Percent Control [12]: 78%
Percent Control [13]: 83%
Percent Control (ABL1-nonphosphorylated): 87%
Percent Control (ABL1-phosphorylated): 76%
Percent Control (ABL2): 100%
Percent Control (ACVR1B): 100%
Percent Control (ACVR1): 89%
Percent Control (ACVR2A): 92%

COc1cc2ncnc(Nc3ccc4c(cnn4Cc4ccccc4)c3)c2cc1OC.Cl [GW282449A]
Percent Control (AAK1): 100%
Percent Control [1]: 100%
Percent Control [2]: 100%
Percent Control [3]: 81%
Percent Control [4]: 93%
Percent Control [5]: 60%
Percent Control [6]: 80%
Percent Control [7]: 100%
Percent Control [8]: 100%
Percent Control [9]: 96%
Percent Control [10]: 100%
Percent Control [11]: 100%
Percent Control [12]: 100%
Percent Control [13]: 100%
Percent Control (ABL1-nonphosphorylated): 90%
Percent Control (ABL1-phosphorylated): 100%
Percent Control (ABL2): 100%
Percent Control (ACVR1B): 100%
Percent Control (ACVR1): 100%
Percent Control (ACVR2A): 100%

CCS(=O)(=O)c1ccc(OC)c(Nc2ncc(-c3cccc(OC)c3)o2)c1 [GW580509X]
Percent Control (AAK1): 100%
Percent Control [1]: 5%
Percent Control [2]: 90%
Percent Control [3]: 40%
Percent Control [4]: 45%
Percent Control [5]: 6.2%
Percent Control [6]: 1.4%
Percent Control [7]: 7.9%
Percent Control [8]: 6.5%
Percent Control [9]: 6.8%
Percent Control [10]: 3.2%
Percent Control [11]: 100%
Percent Control [12]: 97%
Percent Control [13]: 8%
Percent Control (ABL1-nonphosphorylated): 16%
Percent Control (ABL1-phosphorylated): 9.4%
Percent Control (ABL2): 26%
Percent Control (ACVR1B): 100%
Percent Control (ACVR1): 27%
Percent Control (ACVR2A): 100%

Source: publication PMC7826789 (International Journal of Molecular Sciences, 2021)
